# Reference: PubChem BioAssay AID1851 (National Center for Advancing Translational Sciences (NCATS), 2009)
# Where “and” joins values, the source holds several entries; their conditions need not be identical. Equal values may be shown once. Hit rate of the full screen: of about 16,000 compounds, about 5,700 (36%) were called active. Roughly 24% stayed inconclusive and do not appear here. This is one part of the list. Unmarked numbers belong to inactive results. Calls come from the whole dose curve; as a rule, active = well fitted curve in the direction sought with a large enough effect; inconclusive = small, poorly fitted or top-dose-only effect, or effect the other way; inactive = no such curve, though single readings can be large or run the other way.
# Biological target: Cytochrome P450 1A2 (Homo sapiens) (UniProt P05177)
# Assay: Cytochrome panel assay with activity outcomes
# Conditions: recombinant CYP, pro-luciferin dealkylation, luminescence, p450-cyp1a2; series mostly up to 57.1 µM
# % is set by controls: 0 for no effect and ±100 for the full control effect.
# Sequence of Cytochrome P450 1A2 (Homo sapiens) (P05177 whole entry, looked up): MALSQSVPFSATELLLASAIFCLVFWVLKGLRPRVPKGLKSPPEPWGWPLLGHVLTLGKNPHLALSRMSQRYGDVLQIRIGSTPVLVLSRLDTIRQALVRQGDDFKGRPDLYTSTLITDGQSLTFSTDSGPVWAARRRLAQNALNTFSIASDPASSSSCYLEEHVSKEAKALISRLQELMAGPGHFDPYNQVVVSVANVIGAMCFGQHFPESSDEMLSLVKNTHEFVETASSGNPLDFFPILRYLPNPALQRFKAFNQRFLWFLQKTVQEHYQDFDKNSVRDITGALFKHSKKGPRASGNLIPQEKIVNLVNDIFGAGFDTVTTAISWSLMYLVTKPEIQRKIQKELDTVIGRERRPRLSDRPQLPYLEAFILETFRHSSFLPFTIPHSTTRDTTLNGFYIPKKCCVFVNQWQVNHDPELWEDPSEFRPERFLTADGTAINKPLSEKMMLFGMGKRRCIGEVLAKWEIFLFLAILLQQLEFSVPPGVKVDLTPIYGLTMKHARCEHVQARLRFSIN
Compound,AC50,"activity, negative = inhibition"
COC(=O)c1c(NC(C)=O)sc(Cc2ccccc2)c1C,1.58 µM (active),–
O=c1cc(N2CCC(Cc3ccccc3)CC2)[nH]c(=O)n1C1CCCCC1,inactive,–
N#Cc1c(NC(=O)CCN2C(=O)c3ccccc3C2=O)oc(-c2ccccc2)c1-c1ccccc1,2.24 µM (active),–
O=C(O)CSc1cc(C(F)(F)F)nc(-c2ccccn2)n1,inactive,–
CCCCS(=O)(=O)NC1=NCN(Cc2ccco2)CN1,inactive,–
CCc1noc(N)c1C(=O)Nc1ccc(F)c(Cl)c1,4.47 µM (active),–
CCc1cccc(NC(=O)CN(C)S(=O)(=O)c2cnc[nH]2)c1,inactive,–
COc1ccc(NC(=O)COC(=O)c2c3c(nc4ccccc24)CCCC3)cc1,7.08 µM (active),–
N#C/C(=C\c1ccc(O)c(O)c1)C(=O)NCCc1ccccc1,10 µM (active),–
CCOC(=O)c1c(-c2ccc(C)o2)csc1NC(=S)NC(=O)N(C)C,1.58 µM (active),–
Cc1nc(/N=C(\N)Nc2ccccc2)nc2ccccc12,5.01 µM (active),–
COc1cccc([C@@H]2Oc3ccc(OC)cc3/C(=N/O[C@@H](C)CN3CCCc4nc(C)c(C)cc43)[C@@H]2O)c1,–,2.03% [at 11.4 µM]
Cc1ccc(C2/C(=C(/O)c3ccc(Cl)cc3)C(=O)C(=O)N2CC2CCCO2)o1 (stereo not drawn),inactive,–
CN1CCN(c2ncc3ncc(=O)n(C[C@H]4CCCO4)c3n2)CC1,10 µM (active),–
CC(C)CN=C(N)N=C(N)N,–,-9.85% [at 11.4 µM]
O=[N+]([O-])c1ccc2nc(-c3ccc(Cl)cc3)n(OCc3ccccc3)c2c1,2.51 µM (active),–
O=S(=O)(/N=C(/Nc1ccc(F)cc1F)c1ccc(Cl)cc1)c1ccccc1,inactive,–
Cc1noc(C)c1-c1nccc(N(C)Cc2ccco2)n1,2 µM (active),–
O=C1C[C@@H](O)[C@@H](O)[C@H]2[C@@H]3C(=O)N(Cc4ccccc4)C(=O)[C@@H]3CC[C@H]12,–,7.93% [at 11.4 µM] and -5.24% [at 11.4 µM]
Cc1ccc([N+](=O)[O-])cc1N=C(c1cccc([N+](=O)[O-])c1)N1CCOCC1,inactive,–
COc1ccc(C(=O)NCc2cn3ccccc3n2)cc1,10 µM (active),–
Cc1cccc(CNc2ncncc2-c2cccc(NS(C)(=O)=O)c2)c1,12.6 µM (active),–
CCN1C(=O)[C@H]2[C@@H]3[C@H](O)[C@H](O)CC(=O)[C@H]3CC[C@H]2C1=O,–,-11.3% [at 11.4 µM] and -4.71% [at 11.4 µM]
CC(C)NC[C@H](O)c1cc(O)cc(O)c1,inactive,–

Compound,AC50,"activity, negative = inhibition"
CC(Sc1nnc(C(C)N(C)C)n1-c1ccc(Cl)cc1)C(=O)Nc1ccc2c(c1)OCO2 (stereo not drawn),17.8 µM (active),–
[N-]=[N+]=NC[C@@H]1O[C@@H](n2cnc3c(N)ncnc32)[C@@H]2O[C@@H]21,–,-13.8% [at 11.4 µM]
NC(=O)C1(N2CCCCC2)CCN(C(=S)Nc2ccc(Cl)cc2)CC1,inactive,–
COc1ccccc1CNc1cc(-c2cccnc2)ncn1,1 µM (active),–
COc1ccc(C(C(=O)NC2CCCCC2)N(C(=O)c2sc(C)nc2C)c2ccc(C(C)=O)cc2)cc1 (stereo not drawn),inactive,–
CCC(=O)NCc1c(Cl)cccc1-n1cccc1,14.1 µM (active),–
CCCC(=O)n1nc(-c2cccnc2)nc1N,5.01 µM (active),–
COC(=O)[C@H](Cc1ccccc1)NC(=O)[C@@H](C)CO,–,-9.35% [at 11.4 µM]
CO[C@H]1[C@@H](OC(N)=O)[C@H](O)[C@@H](Oc2ccc3c(O)c(NC(=O)c4ccc(O)c(CC=C(C)C)c4)c(=O)oc3c2C)OC1(C)C,–,-19.8% [at 25.6 µM]
N[C@@H](CS(=O)O)C(=O)O,inactive,–
Cc1cccc(OCCCC(=O)Nc2ccc(N3CCCCC3)cc2)c1,inactive,–
CC1(C)CC(=O)C2=C(C1)Oc1nc3ccccc3cc1C2C(C#N)C#N (stereo not drawn),22.4 µM (active),–
COc1cccc(NC(=O)Cc2c(C(=O)O)[nH]c3ccccc23)c1,inactive,–
CNC(=O)[C@@H]1O[C@@H](n2cnc3c(NCc4ccc(N)cc4)ncnc32)[C@@H](O)[C@H]1O,inactive,–
O=C(Nc1ccc(S(=O)(=O)N2CCOCC2)cc1)c1ccc(CN2CCc3ccccc3C2)cc1,inactive,–
CC(=O)Nc1ccc(S(=O)(=O)NCC2CCC(C(=O)N3CCN(c4ccccn4)CC3)CC2)cc1 (stereo not drawn),inactive,–
Cc1ccc(S(=O)(=O)N[C@H](CN)C(=O)O)cc1,–,-18.5% [at 2.29 µM]
COc1ccc(-n2c(-c3ccccc3)nc(=S)c3c2CCCC3)cc1,inactive,–
COc1ccccc1-c1nc(N(C)C)c2ccccc2n1,0.398 µM (active),–
O=C(CN1CCN(CC(=O)Nc2ccccc2Cl)CC1)Nc1ccc2c(c1)OCCO2,inactive,–
Cc1nn(-c2ccc(Cl)cc2)c2sc(C(=O)c3c(N)n(C)c(=O)n(C)c3=O)cc12,inactive,–
c1cc(CNCCCN2CCOCC2)ccn1,inactive,–
CSc1nc2ccccc2cc1/C=C(\C#N)c1cccc(Cl)c1,2 µM (active),–
COc1ccc(/C(O)=C2/C(=O)C(=O)N(CCCC(=O)O)C2c2ccc(OC)cc2)cc1 (stereo not drawn),inactive,–

Compound,AC50,"activity, negative = inhibition"
O=C(O)CS(=O)c1ccc2c3c(cccc13)C(=O)c1ccccc1-2 (stereo not drawn),0.0631 µM (active),–
CCOC(=O)C1CCN(C(=O)C2CCN(c3nc4ccc(OC)cc4s3)CC2)CC1,inactive,–
O=C(OCc1ccc(Cl)cc1Cl)c1cccnc1Cl,1 µM (active),–
C/C(=N\N=C(c1ccccc1)c1ccccc1)c1cccs1,1.41 µM (active),–
COc1cccc(Cn2c(=O)c(-c3ccc(Cl)cc3)nc3cnc(OC)nc32)c1,3.98 µM (active),–
C[C@@H]1CC[C@H]2C(=O)N3[C@@H](CC[C@@H](C)[C@@H]3c3ccc(Br)cc3)C(=O)N2[C@@H]1c1ccc(Br)cc1,–,-18.2% [at 11.4 µM]
CS(=O)(=O)Nc1cccc(-c2ccc3ncnc(NC4CC4)c3c2)c1,0.631 µM (active),–
CCOC(=O)c1ccc(NC(=O)C2CCCO2)cc1 (stereo not drawn),2.51 µM (active),–
N#Cc1nc(-c2ccc(OCc3ccccc3)cc2)oc1NCCN1CCOCC1,inactive,–
CC(C)=NOCc1ccc(-c2cc(-c3ccccc3)no2)cc1,–,-4.03% [at 11.4 µM]
CNC(=S)NNC(=O)c1sccc1OCc1ccc(C)cc1,5.01 µM (active),–
Cc1n[nH]c(C)c1S(=O)(=O)N1CCOCC1,inactive,–
C/C(=N/Nc1ccc2ccccc2n1)c1ccccc1O,1.58 µM (active),–
Cc1cc(C)c(O)c(Cc2cccc(Cc3cc(C)cc(C)c3O)c2O)c1,–,-14.7% [at 2.29 µM]
OC[C@@H]1NC[C@@H](O)[C@H]1O,inactive,–
CCC1CCCCN1Cc1cc(OC)c(O)c([N+](=O)[O-])c1 (stereo not drawn),inactive,–
O=C(O)c1ccccc1Nc1cccc(OCc2ccc3ccccc3n2)c1,1 µM (active),–
CCS(=O)(=O)N1CCC(C(=O)NCCCOC)CC1,inactive,–
Cn1c(=O)c2c(ncn2C[C@@H](O)CO)n(C)c1=O,inactive,–
Cc1nn(C(=O)c2cccnc2)c(C)c1Sc1ccc(Br)cc1,7.08 µM (active),–
COC(=O)[C@H](CCSC)NC(=O)NCc1ccccc1F,inactive,–
CN(Cc1ccco1)c1ncnc2ccc(-c3ccoc3)cc12,2.51 µM (active),–
CS(=O)(=O)N1CCC[C@@]2(CCN(C(=O)Nc3ccccc3)C2)C1,inactive,–
O=C(Cn1c(=O)n(Cc2ccco2)c(=O)c2c3c(sc21)CCCCC3)c1ccccc1,12.6 µM (active),–

Compound,AC50,"activity, negative = inhibition"
O=C(Cc1ccccc1)N/N=C/c1ccccc1OCc1ccc(Cl)cc1,2.24 µM (active),–
O=C(Cc1cccs1)N/N=C/C(Br)=C/c1ccccc1,5.01 µM (active),–
CCOC(=O)Nc1ccc(C(=O)Oc2ccccc2)c(O)c1,3.16 µM (active),–
O=C(Oc1ccccc1[N+](=O)[O-])c1cccnc1,20 µM (active),–
O=C1CCCC=C1[C@H](O)c1ccc([N+](=O)[O-])cc1,–,-7.01% [at 11.4 µM]
O=C(Nc1ccc(Cl)cc1)OCc1cc(-c2ccccc2)on1,2.24 µM (active),–
COc1ccccc1C(=O)NC(=S)N1CCCc2ccccc21,2.24 µM (active),–
CO[C@@H]1/C=C\CC(=O)N[C@@H](C)C(=O)OC[C@H](NS(=O)(=O)c2ccc(C)cc2)[C@H](C)/C=C\CC(=O)OC[C@H]1C,–,8.52% [at 11.4 µM]
CCNC(=O)CC1C(=O)N(c2ccc(F)cc2)C(=O)N1CCc1ccc(OC)cc1 (stereo not drawn),inactive,–
COc1cccc(-c2cc(C(F)(F)F)nc(N3CCN(c4ccccc4)CC3)n2)c1,12.6 µM (active),–
O=C(O)C[C@H](Cc1ccccc1)C(=O)O,–,-4.07% [at 11.4 µM]
CCOC(=O)C1=C(C)N=C2c3ccccc3C(=O)C2C1c1ccc(Cl)cc1 (stereo not drawn),3.16 µM (active),–
CCCCSc1nnc(-c2cc3c(C(F)(F)F)nn(C)c3s2)n1C,14.1 µM (active),–
CCOC(=O)N1CCN(C(=O)CNS(=O)(=O)c2cccs2)CC1,inactive,–
O=C(NN=C1c2ccccc2-c2ccccc21)c1ccccn1,0.501 µM (active),–
COc1ccc2nc(SCC(=O)c3ccco3)[nH]c2c1,7.08 µM (active),–
Cc1cc(=O)oc(C)c1C(=O)NCc1ccccn1,12.6 µM (active),–
O=C(O)CN1CCN(Cc2ccc(F)cc2Cl)C1=O,5.62 µM (active),–
O=c1cnc2cnc(N3CCOCC3)nc2n1C[C@H]1CCCO1,10 µM (active),–
O=C(CCN1C(=O)/C(=C/c2cccc(Br)c2)SC1=S)NNC(=O)c1cccnc1,inactive,–
CC(C)(C)n1nc2c(c1NC(=O)c1ccc(S(=O)(=O)N3CCCCC3)cc1)CS(=O)C2 (stereo not drawn),inactive,–
